Sampled rows, rich in hits. Any-hit rate of the full collection: about 18%.
PLK1 PBD block – PLK1 (human) polo-box domain binding inhibition; Plk1 PBD binding of FITC phosphopeptide, fluorescence polarization; 360,000 compounds, 2.8% hits; Potency, µM, for the others: max response, negative = inhibition, hits mostly inhibitors; AID 720504; further: series mostly up to about 57 µM; nearly all actives have a fitted effect of over 65% in size
VDR inh – inhibitors of human vitamin D receptor; P11473; VDR-SRC2-3 peptide fluorescence polarization, 2 h; Potency, µM, without a hit: max response, negative = inhibition, most hits filed as inhibitors; 400,000 compounds, 0.93% hits; AID 504847
Target sequence (P11473 whole entry, looked up): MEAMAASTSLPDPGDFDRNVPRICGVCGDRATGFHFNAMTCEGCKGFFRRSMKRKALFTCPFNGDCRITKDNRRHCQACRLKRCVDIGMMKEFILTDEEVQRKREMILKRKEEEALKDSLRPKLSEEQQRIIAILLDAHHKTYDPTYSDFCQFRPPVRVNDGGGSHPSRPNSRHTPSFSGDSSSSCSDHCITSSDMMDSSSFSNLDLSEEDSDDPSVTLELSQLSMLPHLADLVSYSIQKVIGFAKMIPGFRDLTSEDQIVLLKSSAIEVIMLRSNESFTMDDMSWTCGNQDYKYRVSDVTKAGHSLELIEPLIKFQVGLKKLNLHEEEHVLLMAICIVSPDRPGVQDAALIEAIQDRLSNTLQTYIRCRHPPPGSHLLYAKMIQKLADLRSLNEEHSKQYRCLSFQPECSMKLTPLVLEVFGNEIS
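Compounds are added to VDR with labelled SRC2-3 coactivator peptide and held 2 h at room temperature. Inhibition of the VDR–peptide interaction is then read as a change in fluorescence polarization.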
DT40 TDP1 CPT – growth inhibition of DT40 Tdp1-/-;hTDP1 cells with camptothecin (screen for TDP1 inhibitors) | chicken DT40 Tdp1-/-;hTDP1 cells + 20 nM CPT, ATP luminescence, 48 h | Potency, µM (highest dose often 46.2 µM), for inactives: at the highest dose activity change, negative = growth inhibition, actives largely listed as inhibitors | 420,000 compounds, 12% hits | AID 686979; further: nearly all actives have a fitted effect of over 55% in size
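Cell growth measured by CellTiter-Glo luminescence after a minimum 48 h, 37 C compound exposure with 20 nM CPT in Tdp1-knockout DT40 cells stably expressing hTDP1, seeded 400/well; qHTS titration format.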
TDP1 block – TDP1 (human) enzyme inhibition | Q9NUW8 | recombinant TDP1, AlphaScreen DNA substrate cleavage | Potency, µM (series often up to 130 µM), for inactives: at the highest dose activity change, negative = inhibition, actives largely listed as inhibitors | 350,000 compounds, 0.28% hits | AID 485290; further: nearly all actives have a fitted effect of over 40% in size
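Recombinant human Tdp1 (E. coli-expressed, 1 nM final) preincubated with compounds 15 min at room temperature, then 5'-biotin/3'-phosphotyrosine-FITC DNA substrate (15 nM final) added for 5 min. AlphaScreen beads (10 ug/ml final) added 10 min; cleavage lowers signal.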
TDP1 cell noCPT – qHTS for Inhibitors of human tyrosyl-DNA phosphodiesterase 1 (TDP1): qHTS in cells in absence of CPT; DT40 Tdp1-/- hTDP1 cells, no CPT, ATP luminescence, 48 h; Potency, µM (series often up to 46.2 µM), for the others: at the highest dose activity change, negative = growth inhibition, hits mostly inhibitors; 420,000 compounds, 15% hits; further: nearly all actives have a fitted effect of over 55% in size
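Chicken DT40 Tdp1-/- cells stably complemented with human TDP1 were seeded at 400 cells/well with DMSO in place of 20 nM camptothecin. After compound pinning, cells grew at least 48 hr at 37 °C; viability read by CellTiter-Glo luminescence.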
GCN5L2 inh – blocks human GCN5L2 histone acetyltransferase; Q92830; GCN5L2 HAT assay, ThioGlo1 CoA-SH fluorescence; Potency, µM (highest dose often 58.9 µM), without a hit: top-dose activity change, negative = inhibition, most hits filed as inhibitors; AID 504327; 390,000 compounds, 0.21% hits
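Enzyme at 20nM final was mixed with library compounds for 15 min at room temperature. Peptide H3(1-25) at 75uM, acetyl-CoA at 70uM and ThioGlo1 at 50uM were then added. Plates were read immediately and after 20 min (Ex340nm/Em540nm).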
* marks the source's active call; other numbers are inactive results; ? = inconclusive; · = not tested or not shown; ! = repeats disagree; [ ] = another dose, or the depositor's remark. The call rests on the fitted dose curve; in most records, active means well fitted curve in the direction sought with a large enough effect; inconclusive means small, poorly fitted or top-dose-only effect, or another doubt; inactive means no such curve, though single readings can be large; an effect the other way counts as inactive or inconclusive. On the % scale 0 is the no-effect control and ±100 the full control effect; potency means the concentration at half of the fitted maximal effect.

SMILES	PLK1 PBD block	VDR inh	DT40 TDP1 CPT	TDP1 block	TDP1 cell noCPT	GCN5L2 inh
CN(C)c1ccc(CC2CCc3ccccc32)cc1 (stereo unspecified)	·	·	?	·	-10.1%	·
CCC[C@@H](CN1CCC[C@H]1CN1C(N)=NC[C@H]1C(C)C)N1C[C@@H](Cc2ccccc2)N(CCCC2CCCC2)C1=N	-4.3%	-8.2%	?	-5.4%	16.4µM*	-0.8%
Cc1ccccc1CN(C)Cc1cc(=O)oc2c(C)c(C)ccc12	2.9%	-4.5%	?	-5.3%	?	-7.8%
COc1ccc(NC(=O)CN2CCN(S(=O)(=O)c3ccc(Cl)cc3)CC2)cc1Cl	-11.0%	12.7%	-28.0%	3.1%	?	-4.2%
COC(=O)c1ccc(C(C(=O)NC2CCCCC2)N(Cc2ccccc2)C(=O)Cc2cccs2)cc1 (stereo unspecified)	6.2%	10.3%	3.26µM*	2.3%	4.11µM*	-2.4%
Cc1cc(=O)nc2c3ccccc3n(CC(=O)NCCCN3CCOCC3)n12	18.9µM*	?	?	5.2%	?	-3.3%
CCCCc1c(C)[nH]c2c(OC)cccc2c1=S	·	·	-6.9%	·	?	·
COCCOC(=O)c1c(C)oc2c1cc(NS(=O)(=O)c1ccc(Cl)c(C)c1)c1ccccc12	·	6.6%	?	·	23.1µM*	-5.4%
COc1cc(C(=O)Nc2nc(OC)c(-c3ccccc3)c(OC)n2)cc(OC)c1OC	-5.8%	7.0%	?	4.2%	18.4µM*	-9.3%
COC(=O)c1ccc(NC(=O)Cn2ccn3nc(-c4ccc(OC)cc4)cc3c2=O)cc1	·	14.1%	-3.1%	-8.8%	-0.8%	2.1%
CCN(CC)CCn1c2ccccc2c2nc(C)sc21	-8.9%	-14.6%	-4.0%	4.4%	2.8%	-1.6%
O=C(Nc1ccc(F)cc1)C(c1cc2ccccc2o1)N1CCN(CC(=O)N2CCCC2)CC1 (stereo unspecified)	2.8%	·	?	·	-20.6%	·
CC(=O)N1c2ccc(S(=O)(=O)NCC3CCC(C(=O)Nc4ncccc4C)CC3)cc2CC1C (stereo unspecified)	21.2µM*	?	?	3.7%	-2.8%	2.5%
Cc1cc(C)cc(NC(=O)C2CCN(S(=O)(=O)c3ccc4c(c3)NC(=O)C(C)S4)CC2)c1 (stereo unspecified)	6.8%	4.3%	?	0.3%	-23.9%	-26.2%
COc1cccc(/C=N/NC(=O)c2c(-c3ccccc3)noc2C)c1O	-6.3%	-11.0%	4.11µM*	4.8%	4.61µM*	-20.9%
CC1=C(C(=O)N(C)C)CC(CC(=O)NCCc2ccccn2)C(=O)N1Cc1ccc(C(C)(C)C)cc1 (stereo unspecified)	-1.5%	·	?	·	-27.3%	·
CCOc1ccc2oc(=O)cc(CN3CCN(Cc4ccc(C)cc4)CC3)c2c1	·	5.8%	23.1µM*	0.0%	14.6µM*	-10.8%
COc1ccc2c(c1)OC[C@H]1[C@H]2N2C(=O)c3cc(C)ccc3NC(=O)[C@@]2(C)[C@H]1c1ccccc1	-11.4%	-26.3%	16.4µM*	1.2%	?	-8.5%
COc1ccc(CN(C)C(=O)Cn2cc(C)c(=O)[nH]c2=O)cc1OC	26.7µM*	-27.4%	-19.6%	·	-1.2%	·
COc1ccccc1-n1c(=O)oc2ccc(Cl)cc2c1=O	-1.9%	17.2%	?	1.1%	16.4µM*	1.3%
CCOC(=O)C1CCCCN1S(=O)(=O)c1csc(C(N)=O)c1 (stereo unspecified)	·	9.5%	-7.0%	0.0%	-5.8%	-5.4%
Cc1ccc(-n2nc(-c3ccccc3)cc2Nc2ccccc2N)cc1	-0.8%	-11.7%	-8.9%	5.3%	-15.8%	-3.5%
CC1CCN(S(=O)(=O)c2ccc3c(c2)N(CC(=O)N(C)Cc2ccccc2)C(=O)CO3)CC1	·	11.6%	?	5.1%	20.6µM*	-7.8%
Cc1c(C(=O)NCC2(N3CCOCC3)CCCCC2)cnn1-c1nccc(-c2ccccc2F)n1	·	·	-7.8%[9.04 µM]	·	?	·
CC(C)c1c(O)ccc2c1CC[C@H]1C(C)(C)CCC[C@]21C	-17.9%	-13.2%	13µM*	·	?	·
SMILES	PLK1 PBD block	VDR inh	DT40 TDP1 CPT	TDP1 block	TDP1 cell noCPT	GCN5L2 inh
Cc1ccc(NC(=S)Nc2cccc3cnccc23)cc1C	26.7µM*	?	?	0.0%	?	15.3%
O=C(Nc1ccc2nc3n(c(=O)c2c1)CCCCC3)c1c(F)ccc([N+](=O)[O-])c1F	23.8µM*	?	2.59µM*	1.0%	2.31µM*	-7.4%
c1nc(N2CCNCC2)c2sc3nc(N4CCOCC4)c4c(c3c2n1)CCC4	·	·	·	0.0%	·	0.2%
Cc1ccc(C)c(CN2C(=O)C3(c4ccccc42)N(c2ccc(Cl)cc2)C(=O)CS3(=O)=O)c1 (stereo unspecified)	·	3.5%	?	1.1%	?	-15.3%
CC(=O)Nc1ccccc1OCC(=O)NCC(F)(F)F	-13.0%	-14.2%	1.4%	-12.8%	1.2%	-6.9%
O=C(Nc1ccccc1C(=O)NC(Cc1ccccc1)C(=O)NC1CCCCC1)c1ccccc1 (stereo unspecified)	-12.8%	-5.7%	?	8.2%	25.9µM*	-9.4%
O=C(O)c1cc(N2C(=O)C=CC2=O)cc(N2C(=O)C=CC2=O)c1	2.67µM*	?	-2.4%	·	-0.5%	·
O=C(Nc1ccc2oc(-c3ccccc3)nc2c1)c1cccnc1	-0.6%	20.6%	-22.9%	2.0%	-25.4%	-5.3%
O=C(NC1CCCC1)C(c1cccnc1)N(CCc1ccccc1)C(=O)c1ccco1 (stereo unspecified)	-17.9%	-8.6%	-4.3%	-2.4%	-8.6%	-2.6%
CCOc1cc(-c2nc(C)c(C(C)=O)n2O)ccc1OCC(=O)Nc1cccc(C)c1	-8.6%	1.1%	4.5%	5.1%	-3.6%	-13.3%
COC(=O)c1ccc(NC(=O)Cn2nc(C(=O)Nc3ccc(C)cc3)ccc2=O)cc1	3.6%	20.3%	21.8%	-0.1%	3.7%	-9.2%
OC(c1cc(C(F)(F)F)nc2c(Cl)cc(Cl)cc12)C1CCCCN1 (stereo unspecified)	3.8%	-20.2%	18.4µM*	5.1%	?	13.0%
Cc1ccc(-c2nc3cc(C(C)C)ccc3o2)cc1NC(=O)c1cccs1	·	-9.6%	·	-0.6%	·	-13.3%
CC(C)CCn1c(Oc2ccccc2F)nc2c1c(=O)n(C)c(=O)n2C	·	-2.1%	18.4µM*	9.3%	?	-4.7%
CN1C[C@@H]2C(c3ccccc3)C3(c4cccnc4)CC2(C3)[C@H]1c1ccccc1 (stereo partly specified)	-18.8%	-26.3%	-25.9%	7.5%	-28.9%	-18.7%
Cc1cccc(N/N=C(\C=N\N)C(=O)c2ccc(Br)cc2)c1	·	·	·	5.9%	·	-10.1%
CC1CN(C(=O)N2CCC(C(=O)NCCCc3ccccc3)CC2)c2ccccc2O1 (stereo unspecified)	·	13.5%	20.6µM*	-2.6%	?	-2.8%
